Screens as filed in PubChem BioAssay.
AMA1-RON2 inh – disrupts binding of P. falciparum AMA1 to RON2 | AlphaScreen AMA1-biotinylated RON2 peptide binding | Potency, µM (series often up to 58.2 µM), for the others: at the highest dose activity change, negative = inhibition, most hits filed as inhibitors | 360,000 tested, 0.2% active | AID 720542;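 note: 0% = vehicle wells and -100% = peptide control; nearly all actives have a fitted effect of over 45% in size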
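AMA1 (3D7) with his tag at 25 nM final met compounds first, then biotinylated RON2 peptide at 25 nM; detection used donor plus acceptor beads, 10 µg/mL apiece, read by AlphaScreen after 30 min at room temperature.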
Pf growth 96h – inhibits malaria parasite growth, 96 h. P. falciparum luciferase reporter growth, 96 h. Potency, µM (titrated, usually from 28.7 µM), inactives show at the top dose activity change, negative = inhibition, usual class: inhibitors. 320,000 tested, 6.9% active. AID 504834; note: % is set by controls: 0 for no effect and ±100 for the full control effect
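Parasite growth measured via integrated firefly luciferase reporter in P. falciparum. Infected erythrocytes at 2% hematocrit, 0.05% parasitemia final were treated 96 hours at 37 C under 5% CO2, and luminescence was read.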
Pf growth 48h – inhibits P. falciparum growth in the first generation, 48 h; AID 504832; Potency, µM (highest dose often 28.7 µM), for the others: at the top dose activity change, negative = inhibition, hits mostly inhibitors; 310,000 tested, 5.9% active; P. falciparum luciferase growth in erythrocytes, 48 h; note: % is set by controls: 0 for no effect and ±100 for the full control effect
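Parasite viability was followed by luminescence of a genomically integrated firefly luciferase. Cultures held 0.1% parasitemia at 2% hematocrit (final), incubated under 5% CO2 at 37 C.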
HCV inh – blocks hepatitis C virus. Huh7.5.1 HCVcc-Cre infection, luciferase reporter, 44 h. Potency, µM (top dose mostly 41.8 µM), without a hit: top-dose activity change, negative = inhibition, actives largely listed as inhibitors. 340,000 tested, 3.4% active; note: % is set by controls: 0 for no effect and ±100 for the full control effect
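HCVcc-Cre virus at an moi near 0.5 was added right after compound to cells cultured 4 h from seeding (1,000 cells/well). Luciferase activity was determined 44 h later, 15 min after substrate addition at RT.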
SARS PLpro yeast – blocks SARS-CoV papain-like protease in a yeast assay. S. cerevisiae expressing SARS-CoV PLpro, growth rescue. Potency, µM (titrated, usually from 32.9 µM), for inactives: top-dose activity, positive = growth rescue, actives largely listed as activators. 330,000 tested, 0.19% active. AID 485353; calls by dose curve; note: 0% is about no effect; nearly all actives have a fitted effect of over 55% in size
NS1 function inh – blocks influenza NS1 protein function; 270,000 tested, 0.4% active; AID 2326; Potency, µM (series often up to 46.1 µM), inactives show at the top dose activity, positive = more growth; calls by dose curve; note: actives are rising curves; nearly all actives have a fitted effect of over 50% in size
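In this qHTS, NS1 from influenza A is expressed in budding yeast, where it slows growth. Cells are switched from glucose to 2% galactose medium (pH 6.0, -URA), treated with compound, and growth recovery is read at OD600.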
Starred values were filed as active, the others as inactive; ? = inconclusive; · = no result shown. Compounds with a hit are over-represented: about 12% of the library has one in this group of screens. Unless noted, calls come from the whole dose curve; as a rule, active = well fitted curve in the direction sought with a large enough effect; inconclusive = small, poorly fitted or top-dose-only effect, or another doubt; inactive = no such curve, though single readings can be large; an effect the other way counts as inactive or inconclusive. Potency is the fitted concentration of half-maximal effect.

SMILES	AMA1-RON2 inh	Pf growth 96h	Pf growth 48h	HCV inh	SARS PLpro yeast	NS1 function inh
CCC(C(=O)NC1CCCC1)N(C(=O)Cn1nnc(-c2ccc(OC)c(OC)c2)n1)C1CCCCC1 (stereo not drawn)	-1%	?	9.3µM*	10%	-2%	-45%
COc1ccc(CNC(=O)C[C@H]2C[C@H](C(=O)N3CCCCC3)[C@@]3(C)c4[nH]c5cc(CCC(=O)N(C)C)ccc5c4CCN3C2=O)cc1OC	-3%	·	·	-6%	19%	·
Clc1ccc(-c2cn(-c3nc4ccccc4s3)nn2)cc1	-1%	·	·	·	·	·
COC(=O)c1ccc(/C=N/Nc2nc3ccccc3[nH]2)cc1	5%	?	?	3%	-1%	-5%
O=C(Nc1ccnn1C1CCNCC1)c1ccc2c(c1)OCO2	0%	·	·	6%	·	·
COc1cc2nc(N3CCN(C(=O)OCc4ccccc4)[C@H](C(=O)NC(C)(C)C)C3)nc(N)c2cc1OC	-2%	5.2µM*	2.9µM*	?	·	·
Cc1ccc(S(=O)(=O)N2CCC(=O)N(CCOCc3ccc(Cl)cc3)CC2)cc1	-5%	-19%	-7%	?	-3%	-31%
N#CC(C(=O)Nc1ccc(Cl)c(Cl)c1)=C1Nc2ccccc2N1	61%	2.6µM*	7%	-6%	7%	3%
CCOC(=O)[C@]12CCCC=C1N(Cc1ccc3c(c1)OCO3)C(=O)[C@H](CC(=O)NCCC(C)C)C2	-5%	·	·	·	·	·
CCN1CCCC1CNCc1cccc(OC)c1OCc1ccccc1F (stereo not drawn)	6%	?	·	?	-2%	21%
COc1ccc(CN(C(=O)Cn2nnc3ccccc32)C(C(=O)NC(C)(C)C)c2ccco2)cc1 (stereo not drawn)	-5%	4.7µM*	-11%	16%	-1%	7%
COCCNC(=O)C(c1ccc(C)cc1)N(C(=O)CCC(=O)Nc1ccccn1)C1CCCCC1 (stereo not drawn)	12%	10%	-26%	11%	4%	-3%
C#CCOCCOCCOCCNc1nc(N2CCN(C(=O)[C@H](Cc3cc4ccccc4[nH]3)n3cc([C@@H](N)C(C)CC)nn3)CC2)nc(N2CCN(C(=O)[C@H](Cc3cc4ccccc4[nH]3)n3cc([C@@H](N)Cc4ccc(O)cc4)nn3)CC2)n1 (stereo partly drawn)	·	?	?	·	-1%	8%
C=CCN(C(=O)CSc1nc2c(sc3ccccc32)c(=O)n1CCN(CC)CC)c1ccccc1	?	0%	?	-50%	-1%	·
COc1ccccc1N1CCN(C(=O)CCCCCn2c(=O)[nH]c3ccsc3c2=O)CC1	5%	0%	13µM*	9%	-2%	·
COc1ccc(S(=O)(=O)Nc2cc(C(C)C)c(O)cc2C)cc1	-1%	5%	-13%	?	-2%	-13%
CN(C)c1ccc(NC(=O)c2ccc(COc3cccc(Cl)c3)o2)cc1	28µM*	·	·	-28%	-11%	-39%
COc1ccc(-c2[nH]ncc2CN2CCC(O)(c3ccc(Cl)cc3)CC2)cc1	?	12µM*	?	?	0%	2%
Cc1ccccc1-c1nc(CN(C)C(C)c2ccon2)c(C)o1 (stereo not drawn)	1%	2.3µM*	-4%	-24%	0%	-4%
CC1(C)Cc2c(ccc3ccccc23)C(c2cc3ccccc3oc2=O)=N1	-13%	10µM*	?	?	0%	4%
Cc1nnc(N/N=C/c2c(O)n(-c3cccc(C(F)(F)F)c3)c(=O)c3ccccc23)[nH]c1=O	·	?	6.6µM*	·	-1%	7%
CC(C)NC(=O)COc1ccc(S(=O)(=O)N(C)Cc2ccccc2)cc1	4%	9%	?	-28%	-1%	-45%
COc1ccc(CNC(C)C(=O)Nc2ccc3ccccc3c2)cc1OC (stereo not drawn)	-1%	-8%	-19%	-10%	-2%	·
CCOc1ccc(C(C(=O)NCC2CCCO2)N(Cc2cccs2)C(=O)c2snc(C(N)=O)c2N)cc1 (stereo not drawn)	-2%	?	13µM*	?	8%	20%
CCOc1ccc(NCc2nnc(SCC(=O)Nc3cc(C)on3)n2-c2ccc(OC)cc2)cc1	-3%	?	13µM*	-13%	5%	-15%
CC(=O)N1CC(C)Oc2ccc(S(=O)(=O)NC(CC(=O)O)c3cc(C)ccc3C)cc21 (stereo not drawn)	-5%	12µM*	0%	20%	-3%	?
Cc1cccc(C(=O)Nc2ccc(NC(=O)CN3CCOCC3)cc2)c1	-6%	41%	47%	5%	-1%	6%
